Data: PubChem BioAssay (Tox21)
Where “and” joins values, the source holds several entries; their conditions need not be identical. Identical values can stand only once. Records with an inconclusive call do not appear. A call without a number means that no potency is given here. Calls of active or inactive are those of the source. Unless noted, the call rests on the fitted dose curve; in most records, active means well fitted curve in the direction sought with a large enough effect in the repeat runs; inconclusive means weak or mixed curves; inactive means no such curve, though single readings can be large; an effect the other way counts as inactive or inconclusive.

Columns and labels:
[1] = qHTS assay to identify small molecule antagonists of the thyroid receptor (TR) signaling pathway (AID 743065); further: nearly all actives have a fitted effect of over 55% in size; further: potency means the concentration at half of the fitted maximal effect
Procedure, shortened: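 Antagonism measured as loss of luciferase signal in GH3 cells stably carrying a TRE-luciferase reporter, co-treated with compound and T3 (1 nM final) for 23.5 h at 37 C. Viability was read in the same well by CellTiter-Fluor.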

[2] = tested on: thyroid hormone receptor (rat, GH3 cells); assay: qHTS assay to identify small molecule agonists of the thyroid receptor (TR) signaling pathway (AID 743066; calls by dose curve)
[3] = target: Estrogen receptor (Homo sapiens) (UniProt P03372); assay: qHTS assay to identify small molecule antagonists of the estrogen receptor alpha (ER-alpha) signaling pathway (AID 743069; active means well fitted curve in the direction sought with a large enough effect in the signal ratio in the repeat runs, not every such curve was filed as active; the % refers to the signal ratio)
Procedure, shortened: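 Fluorescence intensity from a beta-lactamase FRET substrate served as the read-out. Cells: HEK293 with stably integrated ER-alpha-UAS-bla reporter. Agonist 17beta-estradiol was co-added with compounds; incubation 18 hr at 37C, substrate 2 hr at room temperature.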

[4] = qHTS assay to identify small molecule antagonists of the estrogen receptor alpha (ER-alpha) signaling pathway - cell viability counter screen (AID 743074; calls by dose curve; further: nearly all actives have a fitted effect of over 45% in size)
[5] = target: Estrogen receptor (Homo sapiens) (UniProt P03372); assay: qHTS assay to identify small molecule agonists of the estrogen receptor alpha (ER-alpha) signaling pathway (AID 743075; calls by dose curve)
[6] = target: Estrogen receptor (Homo sapiens) (UniProt P03372); assay: qHTS assay to identify small molecule agonists of the estrogen receptor alpha (ER-alpha) signaling pathway using the BG1 cell line (AID 743079); further: nearly all actives have a fitted effect of over 20% in size
[7] = qHTS assay to identify small molecule antagonists of the estrogen receptor alpha (ER-alpha) signaling pathway using the BG1 cell line (AID 743080; calls by dose curve;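 further: BG1 cells stimulated with 17beta-estradiol alongside compound; series mostly up to about 70 µM; nearly all actives have a fitted effect of over 25% in size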)
Procedure, shortened: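 Luciferase inhibition measured with ONE-Glo after 30 min at RT in BG1Luc4E2 cells given test compounds and 17beta-estradiol for 21.5 h at 37 C; CellTiter-Fluor viability read in the same wells beforehand.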

[8] = qHTS assay to identify small molecule antagonists of the estrogen receptor alpha (ER-alpha) signaling pathway using the BG1 cell line - cell viability counter screen (AID 743081);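 further: compound given together with 17beta-estradiol as the ER stimulus; series mostly up to about 70 µM; nearly all actives have a fitted effect of over 45% in size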
Aromatase (Homo sapiens) = Aromatase (Homo sapiens) (UniProt P11511); assay: qHTS assay to identify aromatase inhibitors (AID 743083); further: series mostly up to about 70 µM; nearly all actives have a fitted effect of over 55% in size
[9] = qHTS assay to identify aromatase inhibitors - cell viability counter screen (AID 743084);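 further: cells stimulated with testosterone during compound exposure; nearly all actives have a fitted effect of over 55% in size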
[10] = target: Aryl hydrocarbon receptor (Homo sapiens) (UniProt P35869); assay: qHTS assay to identify small molecule that activate the aryl hydrocarbon receptor (AhR) signaling pathway (AID 743085);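 further: HG2L7.5c1 human HepG2 liver cells with stably integrated DRE-driven firefly reporter; series mostly up to about 70 µM; nearly all actives have a fitted effect of over 15% in size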
Procedure, shortened: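 HepG2 cells (HG2L7.5c1) stably carrying a firefly luciferase reporter driven by 20 dioxin responsive elements were exposed to compound for 24 h at 37C after a 5 h settling period; luminescence rise (ONE-Glo) indicated activation.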

[11] = qHTS assay to identify small molecule that activate the aryl hydrocarbon receptor (AhR) signaling pathway - cell viability counter screen (AID 743086);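 further: HepG2 liver cells carrying the AhR DRE luciferase reporter; series mostly up to about 70 µM; nearly all actives have a fitted effect of over 45% in size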
Procedure, shortened: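 Cytotoxicity counter screen: CellTiter-Fluor signal (30 min, 37 C) in 4000 HepG2 cells/well carrying the DRE-luciferase reporter, following 24 h compound exposure at 37 C.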

[12] = target: Peroxisome proliferator-activated receptor gamma (Homo sapiens) (UniProt P37231); assay: qHTS assay to identify small molecule agonists of the peroxisome proliferator-activated receptor gamma (PPARg) signaling pathway (AID 743094; active means well fitted activation curve with a large enough effect in the signal ratio in the repeat runs, not every such curve was filed as active; the % refers to the signal ratio)
Procedure, shortened: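 Cell-based bla reporter, HEK293H background, PPARg-driven UAS. Pre-incubation 5 h, 37C, 5% CO2. Compound 17 h, 37C. Substrate 1 h RT; fluorescence.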

[13] = target: Peroxisome proliferator-activated receptor gamma (Homo sapiens) (UniProt P37231); assay: qHTS assay to identify small molecule antagonists of the peroxisome proliferator-activated receptor gamma (PPARg) signaling pathway (AID 743191; calls by dose curve; further: series mostly up to about 63 µM; nearly all actives have a fitted effect of over 30% in size)
Procedure, shortened: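 Beta-lactamase reporter under UAS control in HEK293H PPARg-bla cells; compound treatment 17 h at 37C. Read-out: fluorescence intensity after 1 h room-temperature incubation with LiveBLAzer B/G FRET substrate.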

[14] = qHTS assay to identify small molecule antagonists of the peroxisome proliferator-activated receptor gamma (PPARg) signaling pathway - cell viability counter screen (AID 743194); further: nearly all actives have a fitted effect of over 55% in size
Procedure, shortened: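 Viability was measured as CellTiter-Glo luminescence in GeneBLAzer PPARg UAS-bla HEK293H cells. These cells had been exposed 17 h at 37 C to compounds together with rosiglitazone at 50 nM final, with the beta-lactamase readout taken in the same wells.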

[15] = qHTS assay for small molecule agonists of the antioxidant response element (ARE) signaling pathway - cell viability counter screen (AID 743203; calls by dose curve; further: nearly all actives have a fitted effect of over 55% in size)
Procedure, shortened: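 Measured in the same wells as the beta-lactamase ARE reporter, this read-out is CellTiter-Glo luminescence from HepG2 ARE-bla cells given compounds for 16 hrs.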

[16] = qHTS assay for small molecule activators of the heat shock response signaling pathway - cell viability counter screen (AID 743209); further: nearly all actives have a fitted effect of over 50% in size
Procedure, shortened: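 Same-well multiplex: after 2.5 h room-temperature incubation with LiveBLAzer B/G substrate and fluorescence reading, CellTiter-Glo reagent was added to HSE-bla HeLa cells that had received compound for 5 h at 37 C; luminescence read after 30 min.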

[17] = qHTS assay for small molecule activators of the heat shock response signaling pathway (AID 743210; active means well fitted activation curve with a large enough effect in the signal ratio in the repeat runs, with a control signal flat, not every such curve was filed as active; the % refers to the signal ratio;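 further: HeLa cells with beta-lactamase reporter driven by heat shock elements; series mostly up to about 63 µM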)
Procedure, shortened: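 Fluorescence from a cleaved B/G FRET substrate (2.5 h, room temp) reports HSE-driven beta-lactamase in HeLa cells treated 5 h at 37 C with DMSO-dissolved compounds.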

[18] = qHTS assay to identify small molecule agonists of the peroxisome proliferator-activated receptor delta (PPARd) signaling pathway - cell viability counter screen (AID 743211); further: nearly all actives have a fitted effect of over 55% in size
Procedure, shortened: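 PPARd-bla HEK293H cells (UAS-beta-lactamase reporter) were treated with compounds for 17 h at 37 C. Viability was then read in the same wells by CellTiter-Glo luminescence after 30 min at room temperature.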

Chain of Aryl hydrocarbon receptor (Homo sapiens) (P35869 whole entry, looked up): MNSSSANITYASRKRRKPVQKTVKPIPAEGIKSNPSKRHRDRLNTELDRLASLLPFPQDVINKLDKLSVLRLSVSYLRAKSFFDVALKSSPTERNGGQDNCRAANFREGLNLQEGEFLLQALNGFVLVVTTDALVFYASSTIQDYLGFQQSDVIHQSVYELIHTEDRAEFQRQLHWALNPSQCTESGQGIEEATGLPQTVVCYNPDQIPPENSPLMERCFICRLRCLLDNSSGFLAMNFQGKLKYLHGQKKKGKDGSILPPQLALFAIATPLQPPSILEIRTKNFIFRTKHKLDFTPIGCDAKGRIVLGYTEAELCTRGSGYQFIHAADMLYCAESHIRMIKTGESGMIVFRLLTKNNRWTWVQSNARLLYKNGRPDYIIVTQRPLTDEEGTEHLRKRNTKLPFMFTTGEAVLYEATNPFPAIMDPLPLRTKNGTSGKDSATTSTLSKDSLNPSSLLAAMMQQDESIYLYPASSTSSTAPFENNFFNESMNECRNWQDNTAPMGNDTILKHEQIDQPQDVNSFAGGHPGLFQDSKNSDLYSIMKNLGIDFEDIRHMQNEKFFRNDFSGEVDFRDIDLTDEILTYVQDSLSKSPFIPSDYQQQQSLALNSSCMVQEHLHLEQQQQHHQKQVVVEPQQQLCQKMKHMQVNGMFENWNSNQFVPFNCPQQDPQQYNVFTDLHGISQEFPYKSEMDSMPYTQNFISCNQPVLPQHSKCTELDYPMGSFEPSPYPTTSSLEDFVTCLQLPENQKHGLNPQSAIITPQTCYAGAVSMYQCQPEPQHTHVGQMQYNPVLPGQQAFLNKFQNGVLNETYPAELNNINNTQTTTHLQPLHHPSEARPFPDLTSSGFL
Chain of Estrogen receptor (Homo sapiens) (P03372 whole entry, looked up): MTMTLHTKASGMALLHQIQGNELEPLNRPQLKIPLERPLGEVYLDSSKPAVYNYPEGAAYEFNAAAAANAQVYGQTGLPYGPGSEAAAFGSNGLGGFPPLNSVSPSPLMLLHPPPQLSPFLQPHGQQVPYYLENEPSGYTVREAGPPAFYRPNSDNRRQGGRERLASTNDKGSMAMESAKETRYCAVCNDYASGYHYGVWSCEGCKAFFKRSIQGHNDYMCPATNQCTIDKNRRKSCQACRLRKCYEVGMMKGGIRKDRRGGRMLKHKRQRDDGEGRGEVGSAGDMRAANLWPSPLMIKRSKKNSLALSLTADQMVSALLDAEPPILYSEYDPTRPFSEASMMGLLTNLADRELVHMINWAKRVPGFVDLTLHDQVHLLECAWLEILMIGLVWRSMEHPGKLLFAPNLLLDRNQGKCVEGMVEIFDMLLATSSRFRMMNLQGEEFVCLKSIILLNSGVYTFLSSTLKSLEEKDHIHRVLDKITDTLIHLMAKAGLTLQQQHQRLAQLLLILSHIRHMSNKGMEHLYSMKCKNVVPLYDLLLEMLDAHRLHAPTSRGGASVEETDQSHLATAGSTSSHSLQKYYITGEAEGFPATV
Chain of Aromatase (Homo sapiens) (P11511 whole entry, looked up): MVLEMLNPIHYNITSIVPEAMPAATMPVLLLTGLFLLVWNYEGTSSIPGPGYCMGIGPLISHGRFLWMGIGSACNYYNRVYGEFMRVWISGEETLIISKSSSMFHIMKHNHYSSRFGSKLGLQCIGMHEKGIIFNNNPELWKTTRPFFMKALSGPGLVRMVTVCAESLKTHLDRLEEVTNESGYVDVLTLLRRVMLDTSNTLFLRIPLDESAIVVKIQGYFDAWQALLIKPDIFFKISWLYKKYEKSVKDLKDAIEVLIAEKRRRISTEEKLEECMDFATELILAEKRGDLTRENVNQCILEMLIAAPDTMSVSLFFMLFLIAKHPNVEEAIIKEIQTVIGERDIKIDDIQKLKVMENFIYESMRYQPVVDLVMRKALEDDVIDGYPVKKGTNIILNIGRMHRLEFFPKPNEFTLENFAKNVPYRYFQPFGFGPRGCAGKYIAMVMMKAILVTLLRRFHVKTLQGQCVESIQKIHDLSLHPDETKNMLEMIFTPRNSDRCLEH
Chain of Peroxisome proliferator-activated receptor gamma (Homo sapiens) (P37231 whole entry, looked up): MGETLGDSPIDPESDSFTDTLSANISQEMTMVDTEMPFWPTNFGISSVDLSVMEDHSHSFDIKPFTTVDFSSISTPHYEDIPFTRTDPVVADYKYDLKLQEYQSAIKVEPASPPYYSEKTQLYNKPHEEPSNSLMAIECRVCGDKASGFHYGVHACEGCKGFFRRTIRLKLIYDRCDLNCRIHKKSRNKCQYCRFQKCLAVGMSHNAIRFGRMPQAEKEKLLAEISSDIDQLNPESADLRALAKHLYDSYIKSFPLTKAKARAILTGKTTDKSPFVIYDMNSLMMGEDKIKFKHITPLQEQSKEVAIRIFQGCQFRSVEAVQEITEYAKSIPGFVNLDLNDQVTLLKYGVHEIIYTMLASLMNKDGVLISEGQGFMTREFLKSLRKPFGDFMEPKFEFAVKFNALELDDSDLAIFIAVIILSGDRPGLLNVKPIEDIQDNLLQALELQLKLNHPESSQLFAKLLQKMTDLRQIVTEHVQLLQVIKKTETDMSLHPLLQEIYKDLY

## Cc1ccccc1C(OCCN(C)C)c1ccccc1 (stereo not drawn)
[1]
  Potency: 21.1 µM (active) and 27.3 µM (active)
[2]
  Potency: inactive
[3]
  Potency: inactive
[4]
  Potency: inactive
[5]
  Potency: inactive
[6]
  Potency: inactive
[7]
  Potency: inactive
[8]
  Potency: inactive
Aromatase (Homo sapiens)
  Potency: inactive
[9]
  Potency: inactive
[10]
  Potency: inactive
[11]
  Potency: inactive
[12]
  outcome: inactive
[13]
  outcome: inactive
[14]
  outcome: inactive
[15]
  outcome: inactive
[16]
  outcome: inactive
[17]
  outcome: inactive

## CCCCC1C(=O)N(c2ccccc2)N(c2ccccc2)C1=O
[1]
  Potency: inactive
[2]
  Potency: inactive
[3]
  Potency: inactive
[4]
  Potency: inactive
[5]
  Potency: inactive
[6]
  Potency: inactive
[7]
  Potency: inactive
[8]
  Potency: inactive
Aromatase (Homo sapiens)
  Potency: inactive
[9]
  Potency: inactive
[10]
  Potency: inactive
[11]
  Potency: inactive
[12]
  outcome: inactive
[13]
  outcome: inactive
[14]
  outcome: inactive
[15]
  outcome: inactive
[16]
  outcome: inactive
[17]
  outcome: inactive
[18]
  outcome: inactive

## Cc1cc(=O)[nH]c(=S)[nH]1
[1]
  Potency: inactive
[2]
  Potency: inactive
[3]
  Potency: inactive
[4]
  Potency: inactive
[5]
  Potency: inactive
[6]
  Potency: inactive
[7]
  Potency: inactive
[8]
  Potency: inactive
Aromatase (Homo sapiens)
  Potency: inactive
[9]
  Potency: inactive
[10]
  Potency: inactive
[11]
  Potency: inactive
[12]
  outcome: inactive
[13]
  outcome: inactive
[14]
  outcome: inactive
[15]
  outcome: inactive
[16]
  outcome: inactive
[17]
  outcome: inactive
[18]
  outcome: inactive

## CC(=O)NS(=O)(=O)c1ccc(N)cc1
[1]
  Potency: inactive
[2]
  Potency: inactive
[3]
  Potency: inactive
[4]
  Potency: inactive
[5]
  Potency: inactive
[6]
  Potency: inactive
[7]
  Potency: inactive
[8]
  Potency: inactive
Aromatase (Homo sapiens)
  Potency: inactive
[9]
  Potency: inactive
[10]
  Potency: inactive
[11]
  Potency: inactive
[14]
  outcome: inactive
[15]
  outcome: inactive
[16]
  outcome: inactive
[17]
  outcome: inactive
[18]
  outcome: inactive
